Here are results for 40 compounds from PubChem BioAssay (NCI).

Structures are written as SMILES. About 79,000 compounds went through this panel and 15% of them were active in at least one assay; those are over-represented in the sample as a whole. A number with no mark means an inactive call. Active and inactive are the calls of the source. Rule as the data show it: active = growth inhibition above about 70%; inactive = the rest.

One assay can be described thus: NCI Yeast Anticancer Drug Screen. Data for the bub3 strain (AID 167). Particulars: S. cerevisiae bub3 mutant strain, at 50.0 µM, active compounds read high. The essentials: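 Readout: yeast growth inhibition, expressed relative to vehicle-only wells. The test organism is a mutant strain from a panel with lesions in DNA repair or checkpoint genes.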
For `O=C(Nc1nc(C23CC4CC(CC(C4)C2)C3)cs1)c1cc2cc([N+](=O)[O-])ccc2oc1=O`, the growth inhibition is -15.2%.

In the case of `CCCCCCC(O)CCCCCCCCCCCO` (stereo unspecified), the growth inhibition was 10.2%.

With `O=C(Cc1ccccc1)Nc1ccc([N+](=O)[O-])cc1Cl`, the growth inhibition was 6.5%.

As for `CNC(=O)CCC(=O)O`, the growth inhibition was -23.4%.

With `OC1(c2ccc(-c3ccc(-c4ccc(C5(O)C(c6ccccc6)=C(c6ccccc6)C(c6ccccc6)=C5c5ccccc5)cc4)cc3)cc2)C(c2ccccc2)=C(c2ccccc2)C(c2ccccc2)=C1c1ccccc1`, the growth inhibition is -1.8%.

Take `Cc1cc(Br)c2c(c1N)C(=O)c1ccccc1C2=O`: the growth inhibition is 7.1%.

A further assay is described as follows: NCI Yeast Anticancer Drug Screen. Data for the mlh1 rad18 strain (AID 175). Particulars: S. cerevisiae mlh1 rad18 strain growth inhibition; at 50.0 µM; active compounds read high. The procedure, abridged:
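Vehicle-treated cultures served as the reference for growth inhibition in a yeast strain carrying DNA damage repair alterations exposed to each compound.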
On to `COc1ccc(NC(=O)CSc2nc(C)nc3c2sc(=S)n3-c2ccccc2)cc1`, for which the growth inhibition is 4.45%.

On to `CCN(CC)Cc1ccccc1COC(=O)c1ccc(OC)cc1`, for which the growth inhibition was 11.3%.

Consider `c1ccc(-c2c(-c3cccs3)[nH]c(-c3cccs3)c2-c2ccccn2)nc1`, for which the growth inhibition is -57%.

With `N#CCCNC1CCCCC1`, the growth inhibition is -0.25%.

In the case of `CCC(=O)NC(OCC1(CC)COC1)(C(F)(F)F)C(F)(F)F`, the growth inhibition is -13.2%.

In the case of `COc1cc(OC)c(NC(=O)/C=C/c2ccccc2)cc1Cl`, the growth inhibition was 21%.

Consider `CCOC(=O)c1nc2ccc(C(F)(F)F)cc2[nH]c1=O`, for which the growth inhibition was -10%.

As to `Cn1c(=O)oc2cc(C(O)CN3CCN(Cc4ccccn4)CC3)c(Cl)cc21` (stereo unspecified), the growth inhibition was 11.4%.

Take `CN1C(CC(=O)c2ccccc2)CCCC1CC(O)c1ccccc1` (stereo unspecified): the growth inhibition is 36.1%.

As to `O=C(O)CCC(CCC(=O)O)(C(=O)O)c1ccccc1`, the growth inhibition is -7.8%.

On to `COC1OC(CI)C(OC(=O)c2ccccc2)C(OC(=O)c2ccccc2)C1OC(=O)c1ccccc1` (stereo unspecified), for which the growth inhibition is 33.5%.

As to `CC1(C)N=C(N)N=C(N)N1c1cccc(/C=C/c2ccc([N+](=O)[O-])cc2)c1`, the growth inhibition is 9.75%.

Turning to `Cc1ncc([N+](=O)[O-])cc1C(=O)O`, the growth inhibition was -1.45%.

Take `O=C(c1ccccc1)C1(c2ccccc2)C(C(=O)c2ccccc2)(c2ccccc2)S1(=O)=O` (stereo unspecified): the growth inhibition was -15.3%.

In the case of `CCCCCC/C(C)=N/O`, the growth inhibition was -6.2%.

Take `CC(OC1CC(=O)CC2C(=O)C=CC(=O)C12)c1ccccc1` (stereo unspecified): the growth inhibition is 26.3%.

As to `C/C=C(\C)C(=O)N/N=C\C=C\c1ccccc1`, the growth inhibition was -7.05%.

In the case of `CN(C)OC(=O)Nc1cccc([N+](=O)[O-])c1`, the growth inhibition is -2.6%.

Turning to `O=S(=O)(Nc1cccc(Cl)c1)c1ccc(Cl)cc1`, the growth inhibition was 99.7% (active).

With `BrCCC1(CCBr)CCCCC1`, the growth inhibition is 57.8%.

As for `CN(C)CCCCCCNCCC#N`, the growth inhibition was -1.6%.

Turning to `COC(=O)c1ccc(C(=O)OC)c2nc3cc(C)ccc3nc12`, the growth inhibition is 14.4%.

On to `COc1ccc(C(=O)c2ccc(OC)c3ccccc23)c2ccccc12`, for which the growth inhibition is 4.25%.

On to `CC1C=CCCC1COC(=O)C(=O)OCC1CC=CCC1C` (stereo unspecified), for which the growth inhibition was 19.9%.

For `CCN(CC)c1ncnc2n[nH]nc12`, the growth inhibition is 3.45%.

Take `COC1(OC)C(c2ccc(Cl)cc2)C(C#N)(C#N)C1(OC)OC` (stereo unspecified): the growth inhibition is -7.45%.

Regarding `Cc1cc(Br)cc(C)c1NC(=O)C(=O)C1C(=O)C(CC2C(=O)c3ccccc3C2=O)C(=O)CC1(C)C` (stereo unspecified), the growth inhibition is 16.4%.

For `CCN(CC)CCCNc1ncnc2onc(C)c12`, the growth inhibition was -9.3%.

Turning to `CC(C)CC(CCl)Cc1nc2ccccc2[nH]1` (stereo unspecified), the growth inhibition was 27.5%.

As for `COc1ccc(OCOCOc2ccc(OC)cc2)cc1`, the growth inhibition is -27.8%.

In the case of `CCN(CC)Cc1cc(N)cc(N=Nc2ccc3c(c2)c2ccccc2n3CC)c1O`, the growth inhibition was 17.9%.

Take `CCOC(=O)CNC(=O)NC`: the growth inhibition was 38%.

Take `S=P(c1ccccc1)(c1ccccc1)C(P(c1ccccc1)c1ccccc1)P(c1ccccc1)c1ccccc1`: the growth inhibition was 62%.

For `c1ccc(N2CCN(c3ccccn3)CC2)nc1`, the growth inhibition was -5.1%.

Consider `O=C(Nc1nc(C23CC4CC(CC(C4)C2)C3)cs1)c1cc2cc([N+](=O)[O-])ccc2oc1=O`, for which the growth inhibition is -10.8%.

Consider `CCCCCCC(O)CCCCCCCCCCCO` (stereo unspecified), for which the growth inhibition is 15.5%.

As for `O=C(Cc1ccccc1)Nc1ccc([N+](=O)[O-])cc1Cl`, the growth inhibition is 38.1%.

In the case of `CNC(=O)CCC(=O)O`, the growth inhibition is -8.45%.

For the compound `OC1(c2ccc(-c3ccc(-c4ccc(C5(O)C(c6ccccc6)=C(c6ccccc6)C(c6ccccc6)=C5c5ccccc5)cc4)cc3)cc2)C(c2ccccc2)=C(c2ccccc2)C(c2ccccc2)=C1c1ccccc1`, the growth inhibition was 2%.

For the compound `Cc1cc(Br)c2c(c1N)C(=O)c1ccccc1C2=O`, the growth inhibition was 15.6%.
